The results in this text go back to PubChem BioAssay AID798 (PCMD, 2007).

For orientation: inhibition means the relative decrease from the control value, in per cent.

Out of some 220,000 compounds screened, about 300 (0.14%) were called active.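 How the source made its calls: active means inhibition of at least 40%; inactive means inhibition below 40%.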 Only a selection was taken, and actives are over-represented in it overall. Where a SMILES comes first, the peptide text is derived from it. The star is where a group is joined. OPac = O=C(CO*)c1ccccc1; Bz = O=C(c1ccccc1)*

The target of this test is Coagulation factor XI (Homo sapiens) (UniProt P03951). In words: human FXIa protease inhibitors, primary screen, biochemical, 1536-well (AID 798).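 Further: fluorescence of freed AMC excited at 355 nm; 0% = enzyme without compound and 100% = no enzyme blank.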 As to conditions: purified FXIa, Boc-Glu-Ala-Arg-AMC fluorogenic substrate; at 5 µM; hits give high values.
Sequence of Coagulation factor XI (Homo sapiens) (P03951 19-387 limits assumed): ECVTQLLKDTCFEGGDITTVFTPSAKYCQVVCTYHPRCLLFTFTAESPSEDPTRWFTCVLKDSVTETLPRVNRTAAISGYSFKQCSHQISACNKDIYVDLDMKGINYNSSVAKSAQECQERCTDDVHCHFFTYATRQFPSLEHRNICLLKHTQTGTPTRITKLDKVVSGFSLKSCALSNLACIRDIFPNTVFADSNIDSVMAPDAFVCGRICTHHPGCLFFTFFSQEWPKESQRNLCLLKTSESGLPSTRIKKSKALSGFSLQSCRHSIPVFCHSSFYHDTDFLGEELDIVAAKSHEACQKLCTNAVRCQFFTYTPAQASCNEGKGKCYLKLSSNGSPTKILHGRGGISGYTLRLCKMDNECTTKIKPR
Sequence of Coagulation factor XI (Homo sapiens) (P03951 388-625 limits assumed): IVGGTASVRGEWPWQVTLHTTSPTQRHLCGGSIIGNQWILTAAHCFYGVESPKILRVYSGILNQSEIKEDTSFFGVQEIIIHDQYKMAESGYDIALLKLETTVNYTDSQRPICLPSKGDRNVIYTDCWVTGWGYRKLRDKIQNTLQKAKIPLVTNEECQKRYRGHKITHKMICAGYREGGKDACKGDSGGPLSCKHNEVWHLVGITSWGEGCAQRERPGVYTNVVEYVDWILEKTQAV
As for `CN1CCN(C(=O)CCc2ncc(C(F)(F)F)cc2Cl)CC1`, the inhibition was 7.14% (inactive). As to `Cc1nc(N2CCOCC2)sc1C(=O)NN`, the inhibition is -11.6% (inactive). In the case of `CCc1nc(C)cn1S(=O)(=O)c1cc([N+](=O)[O-])ccc1Cl` it was -5.64% (inactive); in that of `CC(NC(=S)NNS(=O)(=O)c1ccc(C(C)(C)C)cc1)c1ccccc1` (stereo not given), -2.57% (inactive).

As to `CC(=O)NC1(c2ccc(F)cc2)CCN(C(=O)c2c(F)cccc2F)CC1`, the inhibition was -6.45% (inactive). For `Cc1c(C(=O)NC(=S)NCc2cccnc2)oc2ccccc12`, the inhibition was -1.74% (inactive). With `C/C(=N/O)c1ccc(N2C(=O)C3C4C=CC(C3C2=O)C2C3C(=O)N(c5ccc(/C(C)=N/O)cc5)C(=O)C3C42)cc1` (stereo not given) the figure was -1.59% (inactive). In the case of `CN1CCc2ccccc2C1Cc1ccccc1NC(=O)c1sc2ccccc2c1Cl` (stereo not given) it was 2.33% (inactive). For the compound `CC(C)Cc1nnc(NC(=O)CCC(=O)Nc2ccc3cn[nH]c3c2)s1`, the inhibition is 5.73% (inactive). With `S=c1nc2ccccc2c2nc(-c3cccnc3)[nH]n12`, the inhibition was -1.46% (inactive). Turning to `COCCn1c(N)c(N(Cc2ccccc2)C(=O)C2CCCCC2)c(=O)[nH]c1=O`, the inhibition is -2.52% (inactive). As for `COC(=O)c1sccc1NN1C(=O)c2ccccc2C1=O`, the inhibition was 0.85% (inactive). `COc1ccc(/C=C/C(=O)c2ccc(OC)cc2O)cc1`: the inhibition was 2.98% (inactive). `COC(=O)c1cc(C(=O)OCC(=O)Nc2cc(C)on2)cc([N+](=O)[O-])c1`: the inhibition was -14.4% (inactive).

Take `Cc1ccc(C(=O)Nc2ccc(C)c(S(=O)(=O)N(C)C)c2)s1`: the inhibition was 6.45% (inactive). Take `O=C(NCc1cccs1)c1cc(-c2ccccn2)nc2ccc(Br)cc12`: the inhibition was -1.15% (inactive).

For the compound `COCCN(CCOC)c1nc(N)c2c(N)nc3c(c2c1C#N)CC(=O)N3Cc1ccc(Cl)cc1`, the inhibition is -10.3% (inactive). Regarding `CC(C)n1c(O)c(N=Nc2ccccn2)c2ccccc21`, the inhibition is 0.21% (inactive). Consider `COc1cc(/C=C2/C(=O)ON=C2C)ccc1OCc1cccc(F)c1`, for which the inhibition was -3.35% (inactive). With `COC(=O)c1ccc(/C=N\n2c(C)nnc2C)cc1`, the inhibition was -10.4% (inactive). With `O=C(O)CCN=C1CCc2ccccc2N1`, the inhibition is -7.58% (inactive). With `CC(C)(C)NC(=O)C(=O)NN=C1CCCCCCC1` the figure was -1.87% (inactive); with `Cc1ccc(S(=O)(=O)N2CCN(CC(=O)N/N=C/c3cc([N+](=O)[O-])ccc3Cl)CC2)cc1`, 3.33% (inactive). For `Cn1c(SCC(=O)N2CCOCC2)nnc1-c1ccc2ncccc2c1`, the inhibition is 4.39% (inactive). For the compound `COc1ccc(CCNC(=O)CSc2nc(-c3ccc(OC)c(OC)c3)ccc2C#N)cc1`, the inhibition was -0.12% (inactive). In the case of `Cc1cnc(NC(=O)c2ccccn2)s1` it was -1.62% (inactive); in that of `Nc1[nH]c(=S)nc2nc(-c3ccccc3)c(-c3ccccc3)nc12`, 4.09% (inactive); in that of `CN(C)CC(C)(C)CNC(=O)c1cc(Br)cc(Br)c1O`, -3.11% (inactive).

As to `Cc1cccc(Oc2c([N+](=O)[O-])c(=O)n(C)c3ccccc23)c1`, the inhibition was -4.16% (inactive).

On to `Cc1c(NC(=O)C(=O)N/N=C/c2cccs2)c(=O)n(-c2ccccc2)n1C`, for which the inhibition was -2.28% (inactive). Regarding `Cc1ccccc1Cn1c2ccccc2c2cnn(CC(=O)NCc3ccco3)c(=O)c21`, the inhibition was -0.28% (inactive). For the compound `C/C(=N/NC(=O)CC(=O)N/N=C(\C)c1ccc([N+](=O)[O-])cc1)c1ccc([N+](=O)[O-])cc1`, the inhibition was 0.21% (inactive). With `Cc1nc(N)[nH]c(=O)c1Oc1cccc(C(F)(F)F)c1` the figure was -2.42% (inactive). On to `Cc1ccc(NC(=O)C2CCCN(S(=O)(=O)c3c(C)noc3C)C2)c(C)c1` (stereo not given), for which the inhibition was -3.38% (inactive).

As for `O=C(CNCCC1=CCCCC1)Nc1ccccc1N1CCCCCC1`, the inhibition is -2.46% (inactive). With `COc1ccc(OCC(=O)N2CCN(C(=O)c3cccs3)CC2)cc1` the figure was -3.87% (inactive).

For `COc1ccc(CN(Cc2ccc(OC)cc2)C(=O)c2cccs2)cc1`, the inhibition is 54.2% (active). In the case of `Cc1nc(N)sc1N=Nc1c(C)n(C)n(-c2ccccc2)c1=O` it was 1.75% (inactive); in that of `CCOC(=O)CN(C)S(=O)(=O)c1ccc(-c2cc(C(=O)OC)sc2C(F)(F)F)cc1`, 32.6% (inactive); in that of `NC(=O)C1=C[C@@H](c2csc3ccccc23)C[C@@H](OCc2ccc(CO)cc2)O1`, -0.4% (inactive). With `O=C(CNC(=O)c1ccccc1)NCC(=O)OCC(=O)c1ccccc1` (Bz-Gly-Gly-OPac), the inhibition is -1.35% (inactive). `CC(C(=O)NCC1CCCCC1)N(C)Cc1cccc(Cl)c1` (stereo not given): the inhibition was 0.53% (inactive). In the case of `O=C(Nc1cccc(CCc2ccccn2)c1)c1ccc(Cl)cc1` it was 14.3% (inactive). With `O=C(CSc1nnnn1-c1ccc(O)cc1)N1N=C(c2ccc3ccccc3c2)CC1c1ccccc1` (stereo not given) the figure was 8.65% (inactive); with `CCc1ccc(S(=O)(=O)Nc2ccc(C)c(NS(C)(=O)=O)c2)cc1`, 1.46% (inactive); with `CCOc1ccc(Oc2nc(C)cc(OC)n2)nn1`, 4.79% (inactive). With `O=C(Nc1ccc(Cl)cc1)Nc1ccc(C(=O)N2CCOCC2)cc1` the figure was 4.9% (inactive); with `Cc1ccc(C(=O)NNC(=O)OC(C)(C)C)c(Cl)c1`, 8.12% (inactive); with `COC(=O)c1c(NC(=O)CCCC(=O)O)sc2c1CCCCC2`, -0.58% (inactive). With `CN(CC(=O)Nc1ccc(F)cc1)CC(=O)Nc1ccc(Cl)c(S(=O)(=O)N2CCOCC2)c1`, the inhibition was 0.07% (inactive). In the case of `O=C(Nc1ccc(F)c([N+](=O)[O-])c1)C1CC(=O)N(Cc2ccccc2)C1` (stereo not given) it was -2.12% (inactive); in that of `CCOC(=O)N1CCN(Cc2nc3ccc([N+](=O)[O-])cc3c(=O)n2-c2cccc(OC)c2)CC1`, -1.56% (inactive). With `CCOC(=O)CSC1=N/C(=C/c2ccc(-n3cncn3)cc2)C(=O)N1C(C)=O` the figure was 3.79% (inactive); with `COc1nc(NC2CCCCC2)nc(N2CCCCCC2)n1`, 5.12% (inactive). Turning to `CCOCCn1c(-c2ccccc2)nc2ccccc21`, the inhibition is 0.72% (inactive).
